Several values for one entry are separate records, joined by “and”; a condition that tells them apart may be missing. Equal entries are not always repeated. The campaign covered roughly 5,500 compounds. About 2,000 (36%) were called active. Roughly 18% stayed inconclusive and do not appear here. No stated cut-off is given here; in the data, active means normalized growth mostly below about 0.91 (no sharp cut-off); inconclusive means no clear call, values can overlap the other calls; inactive means mostly above about 0.92. This is one part of the list.
Experiment: chemical genetic growth profiling, strain panel (AID 1159580);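 further: tested at 20 µM; growth read once vehicle control cultures reached saturation at 30 °C; 1 = growth at the plate median or of vehicle wells; lower values mean less growth of the strain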
Conditions: S. cerevisiae deletion strains, growth OD

Measured: normalized growth

CCC1(c2ccc(N)cc2)CCC(=O)NC1=O (configuration not stated)
inactive: locus YAL021C, strain ccr4, active compounds read low 0.981 | locus YAL026C, strain drs2, active compounds read low 0.971 | locus YAL030W, strain snc1, active compounds read low 0.969 | locus YAL040C, strain CLN3, active compounds read low 0.987 | locus YBL061C, strain skt5, active compounds read low 0.968 | locus YBR009C, strain hhf1, active compounds read low 0.984 | locus YBR021W, strain FUR4, active compounds read low 1.01 | locus YBR023C, strain chs3, active compounds read low 0.979 | locus YBR171W, strain sec66, active compounds read low 0.957 | locus YBR229C, strain ROT2, active compounds read low 0.995 | locus YBR231C, strain swc5, active compounds read low 0.943 | locus YBR279W, strain paf1, active compounds read low 0.988 | locus YCL011C, strain gbp2, active compounds read low 0.984 | locus YCL016C, strain dcc1, active compounds read low 0.994 | locus YCL029C, strain bik1, active compounds read low 1 | locus YCL069W, strain vba3, active compounds read low 0.956 | locus YCR088W, strain abp1, active compounds read low 0.974 | locus YDL005C, strain med2, active compounds read low 0.955 | locus YDL035C, strain GPR1, active compounds read low 1.04 | locus YDL040C, strain nat1, active compounds read low 0.978 | locus YDL074C, strain BRE1, active compounds read low 0.994 | locus YDL101C, strain DUN1, active compounds read low 1.01 | locus YDL134C, strain PPH21, active compounds read low 1.02 | locus YDL185W, strain tfp1, active compounds read low 1.01 | locus YDL192W, strain arf1, active compounds read low 0.996 | locus YDR001C, strain nth1, active compounds read low 0.96 | locus YDR069C, strain doa4, active compounds read low 0.962 | locus YDR101C, strain arx1, active compounds read low 1.01 | locus YDR137W, strain rgp1, active compounds read low 1.06 | locus YDR150W, strain NUM1, active compounds read low 1 | locus YDR159W, strain sac3, active compounds read low 0.979 | locus YDR162C, strain NBP2, active compounds read low 1.03 | locus YDR195W, strain ref2 0.926 | locus YDR297W, strain sur2, active compounds read low 0.973 | locus YDR318W, strain mcm21, active compounds read low 0.991 | locus YDR334W, strain swr1, active compounds read low 0.964 | locus YDR335W, strain msn5, active compounds read low 0.959 | locus YDR363W, strain ESC2, active compounds read low 1.01 | locus YDR388W, active compounds read low 0.999 | locus YDR392W, strain spt3, active compounds read low 1.02 | locus YDR502C, strain sam2, active compounds read low 0.999 | locus YEL003W, strain gim4, active compounds read low 0.957 | locus YEL037C, strain rad23, active compounds read low 0.951 | locus YEL061C, strain CIN8 (second series), active compounds read low 0.961 | locus YEL061C, strain CIN8, active compounds read low 1.01 | locus YER002W, strain NOP16, active compounds read low 0.977 | locus YER015W, strain faa2, active compounds read low 0.966 | locus YER016W, strain bim1, active compounds read low 0.987 | locus YER110C, active compounds read low 0.993 | locus YER111C, strain swi4, active compounds read low 0.968 | locus YER155C, strain BEM2 (second series), active compounds read low 0.878 | locus YER155C, strain BEM2, active compounds read low 0.999 | locus YER167W, strain BCK2, active compounds read low 1 | locus YFR010W, strain ubp6, active compounds read low 0.945 | locus YGL078C, strain dbp3, active compounds read low 0.992 | locus YGL086W, strain mad1, active compounds read low 0.994 | locus YGL167C, strain pmr1, active compounds read low 0.961 | locus YGL173C, strain kem1, active compounds read low 0.936 | locus YGL227W, strain vid30, active compounds read low 0.976 | locus YGL248W, strain PDE1, active compounds read low 0.999 | locus YGL253W, strain hxk2, active compounds read low 0.967 | locus YGR078C, strain PAC10, active compounds read low 0.997 | locus YGR135W, strain pre9, active compounds read low 0.991 | locus YGR252W, strain gcn5, active compounds read low 0.992 | locus YHR013C, strain ard1, active compounds read low 0.956 | locus YHR027C, strain rpn1, active compounds read low 0.981 | locus YHR030C, strain SLT2, active compounds read low 1 and 0.997 | locus YHR079C, strain IRE1 (second series), active compounds read low 0.995 | locus YHR079C, strain IRE1, active compounds read low 1.04 | locus YHR094C, strain hxt1, active compounds read low 0.995 | locus YHR129C, strain ARP1, active compounds read low 0.999 | locus YHR142W, strain chs7, active compounds read low 0.932 | locus YHR200W, strain rpn10, active compounds read low 0.999 | locus YIL066C, strain RNR3, active compounds read low 1.03 | locus YIL073C, strain SPO22, active compounds read low 1.03 | locus YIL125W, strain kgd1, active compounds read low 0.998 | locus YIR030C, strain dcg1, active compounds read low 0.995 | locus YJL092W, strain hpr5, active compounds read low 0.952 | locus YJL095W, strain BCK1 (second series), active compounds read low 0.97 | locus YJL095W, strain BCK1, active compounds read low 0.995 and 1.03 | locus YJL115W, strain asf1, active compounds read low 0.949 | locus YJL129C, strain trk1, active compounds read low 0.928 | locus YJL134W, strain LCB3, active compounds read low 1 | locus YJL154C, strain vps35, active compounds read low 0.967 | locus YJL164C, strain tpk1, active compounds read low 0.998 | locus YJL166W, strain qcr8, active compounds read low 0.913 | locus YJL168C, strain set2, active compounds read low 0.988 | locus YJL187C, strain SWE1 (second series), active compounds read low 0.993 | locus YJL187C, strain SWE1, active compounds read low 0.959 | locus YJR043C, strain POL32, active compounds read low 1.02 | locus YJR066W, strain TOR1, active compounds read low 0.973
active: locus YGL240W, strain doc1, active compounds read low 0.876

Reference: PubChem BioAssay AID1159580 (chemical genetic matrix, 2015)
